# Screens as filed in PubChem.
# A selection: hits, their analogues and other compounds. The true share with any hit is near 4%.
# ADAM10 inh – inhibitors of human ADAM10 | inhibition, % at 7 µM | actives 0.62% (n = 370,000) | O14672 | recombinant ADAM10, EDANS/DABCYL FRET peptide cleavage, 3 h | AID 720582;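 active = inhibition above a per-campaign cutoff equal to the mean of compounds falling between control-based bounds plus 3 SD, cut at about 20% in these data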
# Target sequence (O14672 214-748 limits assumed): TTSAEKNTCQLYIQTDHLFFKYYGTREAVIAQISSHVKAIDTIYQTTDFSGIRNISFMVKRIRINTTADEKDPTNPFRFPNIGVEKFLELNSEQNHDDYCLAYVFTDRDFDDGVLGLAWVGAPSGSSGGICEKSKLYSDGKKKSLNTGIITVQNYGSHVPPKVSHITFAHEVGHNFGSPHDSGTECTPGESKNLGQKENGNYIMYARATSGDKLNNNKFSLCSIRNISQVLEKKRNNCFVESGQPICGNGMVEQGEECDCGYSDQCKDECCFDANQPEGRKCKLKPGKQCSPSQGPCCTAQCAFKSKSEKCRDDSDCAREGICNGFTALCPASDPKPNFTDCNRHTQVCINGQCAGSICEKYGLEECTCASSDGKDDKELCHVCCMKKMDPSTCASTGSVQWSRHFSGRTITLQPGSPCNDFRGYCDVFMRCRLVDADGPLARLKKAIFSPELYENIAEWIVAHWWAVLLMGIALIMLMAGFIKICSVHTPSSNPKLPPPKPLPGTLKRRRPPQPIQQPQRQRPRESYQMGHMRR
# aDG glyco up – alpha-DG glycosylation activation | activation, % at 10 µM | actives 0.22% (n = 360,000) | Pro5-aDG cells, alpha-DG glycosylation AlphaScreen (IIH6); 0% Pro5, 100% B10-LARGE cell signal | AID 624168;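 active = activation of at least 8% versus controls, or a plate z-score of at least 8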;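 note: Pro5 are CHO cells carrying HIG-tagged alpha-DG that lacks glycosylation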
# ADAM17 inh – inhibits human ADAM17; P78536; recombinant ADAM17, EDANS/DABCYL FRET peptide cleavage; inhibition, % at 6.95 µM; actives 0.83% (n = 370,000); AID 720648;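 active = inhibition above the mean of compounds lying between control limits plus 3 SD, set per campaign, cut at about 8.5% in these data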
# FAS TE block – FAS thioesterase (human) inhibition | AID 602261 | inhibition, % at 15 µM | recombinant FAS-TE, OMFH fluorogenic substrate, fluorescence endpoint | actives 0.67% (n = 360,000);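 active = compounds whose normalised, plate-corrected inhibition of enzyme fluorescence in the single-dose primary screen is 50% or more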
# GRIN3A LBD mod – modulators (binders) of human NR3A ligand-binding domain. NR3A LBD differential scanning fluorimetry, Tm shift; 0% = protein alone, 100% = glycine-bound protein. Tm shift relative to glycine control, % at 25 µM. actives 2.5% (n = 340,000);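 active = melting temperature shift of at least 10% of the positive control shift, at one fixed dose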
# Numbers stand for hits; i = inactive; nt = no result given; ! = a repeat was not active.
SMILES,ADAM10 inh,aDG glyco up,ADAM17 inh,FAS TE block,GRIN3A LBD mod
O=C(Nc1ccccc1)Nc1cccc(NC(=O)Nc2ccccc2)c1F,i,i,i,i,24.3
CCc1nc2ccccc2n1CC(=O)NC1CCS(=O)(=O)C1 (configuration not stated),i,i,i,i,i
O=C(c1nc(SCc2ccc([N+](=O)[O-])cc2)n2ccccc12)C(F)(F)F,i,i,i,i,i
c1ccc(-c2csc(-c3ccc(-c4csnn4)cc3)n2)cc1,i,i,i,i,18.6
COc1ccc(Br)cc1/C=C/C(=O)Nc1ccc(C)cc1,i,i,i,i,19.9
O=C(/C(N=Nc1cccc([N+](=O)[O-])c1)=C(/O)c1ccc(Br)cc1)C(F)(F)F,nt,i,nt,64,nt
Cc1ccc(NC(=S)NNC(=O)CSc2nc3ccccc3c(=O)n2-c2ccc(C)cc2)cc1,i,i,i,i,i
Cc1ccc(S(=O)(=O)N(C)CC(=O)NCCCn2nc(C)cc2C)cc1,i,i,i,i,13.0
Cc1ccc(SCc2cc(=O)[nH]c(N3CCN(Cc4ccc5c(c4)OCO5)CC3)n2)cc1,i,i,i,i,i
CCOC(=O)CNC(=S)N(CCCN1CCCCCC1)Cc1cccs1,i,i,i,i,i
COc1cc(C2c3c([nH]c(=O)[nH]c3=O)Nc3ccc4ccccc4c32)cc(OC)c1OC (configuration not stated),i,i,i,i,30.1
COc1ccc(OC)c(S(=O)(=O)N2CCCC(C(=O)NC3CC3)C2)c1 (configuration not stated),i,i,i,i,i
COc1cc2cc(C(=O)N/N=C/c3ccc(F)cc3)[nH]c2cc1OC,i,i,i,i,13
Nn1c(SCC(=O)Nc2ccc3c(c2)OCO3)nnc1-c1ccccc1,i,i,i,i,i
Cc1cc(C(=O)N/N=C/c2ccc(-c3ccc([N+](=O)[O-])cc3C)o2)n[nH]1,i,i,i,i,i
COc1ccc(NC(=O)Nc2ccc(Br)c(C)c2)cc1,i,i,i,i,25
CCn1c2ccccc2c2cc(NC(=O)COC(=O)c3cc(S(N)(=O)=O)c(Cl)cc3Cl)ccc21,i,i,i,i,14
COc1ccc(OC)c(-c2csc(NC(=O)Cc3ccccc3)n2)c1,i,i,i,i,i
O=C(Nc1ccc(Cl)c(Cl)c1)Nc1ccon1,i,i,i,i,28
O=C(Nc1nccs1)c1ccc(-c2ccc(Cl)cc2)o1,i,i,i,i,20.1
C[C@@H]1CN([C@@H](C)CO)C(=O)CCCn2nncc2CO[C@@H]1CN(C)C(=O)Nc1cccc2ccccc12,i,i,i,i,nt
Cc1ccc(CNC(=S)Nc2ccc(NS(=O)(=O)c3ccc(C)cc3)cc2)cc1,i,i,i,i,23
O=C(Nc1cccc(C(F)(F)F)c1)C(Sc1ncnc2ccccc12)c1ccccc1 (configuration not stated),i,i,i,i,17.5
COc1ccccc1NC(=O)c1ccc(NC(=O)COC(=O)C2(C)CC2(Cl)Cl)cc1 (configuration not stated),i,i,i,i,25.3
CC(OC(=O)c1ccccn1)C(=O)Nc1ccc2c(c1)OCCO2 (configuration not stated),i,i,i,i,i
SMILES,ADAM10 inh,aDG glyco up,ADAM17 inh,FAS TE block,GRIN3A LBD mod
CCSC1=NSC2=NC(=O)/C(=C\c3coc4ccccc4c3=O)C(=N)N12,i,i,i,i,11
CCOC(=O)N1C2=NC(C(=O)OC)=C(C(=O)OC)[C@@H]3N(C)c4ccccc4[C@]23C[C@H]1C(=O)OC,i,i,i,i,i
CCOC(=O)c1cc(-c2ccccc2)sc1NC(=O)COC(=O)c1cccc(S(N)(=O)=O)c1,i,i,i,i,i
Cc1ccc(C(=O)NN2C(=O)/C(=C/c3cn(C)c4ccccc34)SC2=S)cc1,i,i,i,i,i
C=CC[C@H](CC(=O)N(CCO)Cc1ccccc1)C(=O)N[C@H](COC(=O)[C@H](CC=C)CC(=O)OC(C)(C)C)Cc1c[nH]c2ccccc12,i,i,i,i,i
COc1ccccc1-c1ccc(Nc2cccc(C(F)(F)F)c2)nn1,i,i,i,i,i
Cn1c2ccccc2c(=O)c2cc(C#Cc3cccc(N)c3)ccc21,nt,i,nt,i,22.5
CCc1cccc2c(C(=O)COC(=O)c3ccc([N+](=O)[O-])s3)c[nH]c12,i,i,i,i,10.5
O=C(Cn1cc(COc2ccc3ccc(=O)oc3c2)nn1)c1ccc(O)cc1,i,i,i,i,46
Cc1ccn2c(=O)c(C(=O)O)cnc2c1,i,i,i,i,i
Cc1cccc(OCC(=O)Nc2ccc3c(c2)OCO3)c1C,i,i,i,i,23
O=C(N[C@H](C(=O)N1CCC[C@H]1C(=O)NCCc1ccccc1Cl)C1CCCCC1)c1ccccc1,i,nt,i,nt,nt
O=C(Nc1ccc(F)cc1)Nc1ccc(N2CCCC2)c(S(=O)(=O)Nc2ccccc2Cl)c1,i,i,i,i,33.9
Cc1noc(C)c1C(=O)OCC(=O)NC1CC1,i,i,i,i,16
CCNC(=S)Nc1ccc(C)c(S(=O)(=O)Nc2ccccc2OC)c1,i,i,i,i,i
Cc1cc(Nc2ccc(F)c(F)c2)nc(-c2ccccc2O)n1,i,i,i,i,23
COC(=O)[C@H](Cc1ccccc1)NC(=O)NCC1CCCO1 (some centres not stated),i,i,i,i,14.2
Cc1cc(NC(=O)/C=C/c2ccc(F)cc2)n(-c2nc3ccccc3[nH]2)n1,i,i,i,i,12.2
O=C(CSCc1c(Cl)cccc1Cl)Nc1nccs1,i,i,i,i,i
CCOC(=O)c1sc(NC(=O)c2cc(-c3ccc(C)cc3)nc3ccccc23)c(C#N)c1C,i,i,i,i,i
COCc1c(C(=O)Nc2ccc3nc(N4CCOCC4)sc3c2)oc2ccccc12,i,i,i,i,i
Cc1ccc(NC(=O)CNC(=O)c2cccs2)cc1S(=O)(=O)Nc1ccc(Cl)cc1,i,i,i,i,12
Nc1ccc(N2CCOCC2)c(S(=O)(=O)Nc2cc(Cl)ccc2Cl)c1,i,i,i,i,i
Cc1ccc(NC(=S)NNC(=S)Nc2ccc(C)cc2C)cc1,i,i,i,i,11.3
CCOc1cccc(CN2CCC(Oc3ccc(C(=O)NCc4ccccn4)cc3)CC2)c1,i,i,i,i,i
SMILES,ADAM10 inh,aDG glyco up,ADAM17 inh,FAS TE block,GRIN3A LBD mod
CC(C)(C)c1ccc(OCc2ccc(C(=O)N/N=C/c3ccc(O)c(O)c3)cc2)cc1,i,i,i,i,24
CCOc1ccc(/C=C/C(=O)Nc2ccc(OC)cc2[N+](=O)[O-])cc1,i,i,i,i,28.2
O=C(Nc1ccc(F)cc1)Nc1ccc(NC(=O)c2ccccc2O)cc1,i,i,i,i,32
COc1cccc(-c2cc(C(F)(F)F)n3nc(C(=O)Nc4c(C)n(C)n(-c5ccccc5)c4=O)cc3n2)c1,i,i,i,i,i
O=C(N/N=C/c1c[nH]c2ccccc12)c1[nH]c2ccc(Br)cc2c1-c1ccccc1,i,i,i,i,27
Clc1cccc(Nc2nc(-c3cccnc3)cs2)c1,i,i,i,i,26.7
O=C(Nc1ccc(-c2nc3ccccc3o2)cc1)c1ccc2c(c1)OCO2,i,i,i,i,25
Cn1c2ccccc2c2cc(/C=N/NC(=O)c3ccc(O)cc3O)ccc21,nt,i,nt,i,30
